Results on 15 molecules are retold here after PubChem BioAssay (Tox21).

“And” between values parts separate entries of the source, which are not always exact repeats. Identical values can stand only once. Values without a mark were called inactive. Results filed as inconclusive are left out. The source made the active and inactive calls. Unless noted, calls follow the shape of the full dose curve.

Assay [1] is described as follows: qHTS assay to identify small molecule antagonists of the sonic hedgehog signaling (Shh) pathway (AID 1259369). Also: nearly all actives have a fitted effect of over 45% in size. Also: potency is read from the fitted curve at half-maximal effect. In outline: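 Stable Gli1-Luc reporter NIH/3T3 clone; quantitative HTS in stimulated mode with conditioned medium. Luminescence measured after 24hr compound treatment at 37 C.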
On the technique in general: qHTS replaces the single test concentration by a dilution series.

Assay [2] in a line: qHTS assay to identify small molecule agonists of the androgen receptor (AR) signaling pathway in the presence of an antagonist - cell viability counter screen (AID 1259379; active = well fitted curve in the direction sought with a large enough effect in the repeat runs; an effect the other way counts as inactive or inconclusive; also: nearly all actives have a fitted effect of over 25% in size; also: potency is read from the fitted curve at half-maximal effect;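 as to activity change, negative = cytotoxicity: MDA-kb2 human breast cancer cells carrying an MMTV luciferase reporter; series mostly up to about 92 µM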). In outline:
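Nilutamide-containing (3.0uM final) MDA-kb2 cultures, 3,000 cells/well, were treated with compounds across 15 concentrations. After 16 hr at 37C with no CO2, cell viability was determined by CellTiter-Fluor fluorescence in the luciferase assay wells.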

A short description of assay [3]: qHTS assay to identify small molecule agonists of the estrogen receptor beta (ER-beta) signaling pathway - cell viability counter screen (AID 1259380; active = well fitted curve in the direction sought with a large enough effect in the repeat runs; an effect the other way counts as inactive or inconclusive; also: nearly all actives have a fitted effect of over 30% in size; also: potency is read from the fitted curve at half-maximal effect). In outline:
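Steps: plate ER-beta-UAS-bla HEK293T cells, rest 6 hr; add compounds in DMSO; incubate 16 hr at 37C, 5% CO2; add FRET substrate 2 hr; add CellTiter-Glo, wait 30 min at room temperature; read luminescence.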

The nature of assay [4]: qHTS assay to identify small molecule antagonists of the estrogen receptor beta (ER-beta) signaling pathway - cell viability counter screen (AID 1259382; active = well fitted curve in the direction sought with a large enough effect in the repeat runs; an effect the other way counts as inactive or inconclusive; also: nearly all actives have a fitted effect of over 55% in size; also: potency is read from the fitted curve at half-maximal effect; as to activity change, negative = cytotoxicity: series mostly up to about 92 µM). Summed up:
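Viability is scored by CellTiter-Glo luminescence (30 min, room temperature) in ER-beta-UAS-bla HEK293T wells already read for reporter fluorescence. Compound exposure lasts 16 hr at 37C alongside 1nM 17-beta-estradiol in charcoal-stripped serum medium.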

Assay [5] is described as follows: qHTS assay to identify small molecule agonists or antagonists of the thyroid stimulating hormone receptor (TSHR) signaling pathway - wild type cell line counter screen (AID 1259384). In outline: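 Wild-type HEK293 cells were plated 18 h at 37 C/5% CO2, pin-dosed with compound plus Ro20-1724 medium, held 30 min at room temperature, then given cAMP-d2 and anti-cAMP-cryptate; fluorescence was read after 1 h. Fifteen concentrations, triplicate.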

Assay [6] deals with Thyrotropin receptor (Homo sapiens) (UniProt P16473). Description: qHTS assay to identify small molecule antagonists of the thyroid stimulating hormone receptor (TSHR) signaling pathway (AID 1259385). Also: nearly all actives have a fitted effect of over 20% in size. Also: potency is read from the fitted curve at half-maximal effect. In outline:
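TSHR-HEK293 cells were plated and held 18 h at 37C/5% CO2, then given compound plus Ro20-1724 and stimulated with TSH at 1.5 ng/mL final. After 30 min at room temperature, cAMP was detected with cAMP-d2/anti-cAMP-cryptate (1 h) by fluorescence.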

In assay [7] the target is Estrogen receptor (Homo sapiens) (UniProt P03372). Description: qHTS assay to identify small molecule agonists of the estrogen receptor alpha (ER-alpha) signaling pathway in the presence of an antagonist (AID 1259383). Also: top concentration of the series differs between compounds; nearly all actives have a fitted effect of over 15% in size. In outline:
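Readout was ERE-driven luciferase luminescence in VM7Luc4E2 cells, which express full-length ER-alpha endogenously. Compounds were tested at 15 concentrations for 22hr alongside 10.0nM ICI-182,780 (final concentration).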

Assay [8] concerns the target Androgen receptor (Homo sapiens) (UniProt P10275). Nature of the assay: qHTS assay to identify small molecule agonists of the androgen receptor (AR) signaling pathway in the presence of an antagonist (AID 1259381). Also: nearly all actives have a fitted effect of over 15% in size. Summed up: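 Reporter-gene luminescence from MDA-kb2 cells exposed 16hr at 37C (0% CO2) to 15-point compound titrations with 3.0uM final nilutamide as AR antagonist.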

In assay [9] the target is Estrogen receptor beta (Homo sapiens) (UniProt Q92731). Description: qHTS assay to identify small molecule antagonists of the estrogen receptor beta (ER-beta) signaling pathway (AID 1259378; active = well fitted inhibition curve with a large enough effect in the signal ratio in the repeat runs, not every such curve was filed as active; the % refers to the signal ratio; also: potency is read from the fitted curve at half-maximal effect). In outline:
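ER-beta-UAS-bla HEK293T (GripTite) cells in 2% charcoal-stripped FBS medium were preincubated 6 hr at 37C, dosed with compound, then stimulated with 1 nM E2 (final) for 16 hr; beta-lactamase reporter read by B/G FRET fluorescence after 2 hr substrate loading.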
% is scaled to controls: 0 for no effect and ±100 for the full control effect.

Chain of Androgen receptor (Homo sapiens) (P10275 whole entry, looked up): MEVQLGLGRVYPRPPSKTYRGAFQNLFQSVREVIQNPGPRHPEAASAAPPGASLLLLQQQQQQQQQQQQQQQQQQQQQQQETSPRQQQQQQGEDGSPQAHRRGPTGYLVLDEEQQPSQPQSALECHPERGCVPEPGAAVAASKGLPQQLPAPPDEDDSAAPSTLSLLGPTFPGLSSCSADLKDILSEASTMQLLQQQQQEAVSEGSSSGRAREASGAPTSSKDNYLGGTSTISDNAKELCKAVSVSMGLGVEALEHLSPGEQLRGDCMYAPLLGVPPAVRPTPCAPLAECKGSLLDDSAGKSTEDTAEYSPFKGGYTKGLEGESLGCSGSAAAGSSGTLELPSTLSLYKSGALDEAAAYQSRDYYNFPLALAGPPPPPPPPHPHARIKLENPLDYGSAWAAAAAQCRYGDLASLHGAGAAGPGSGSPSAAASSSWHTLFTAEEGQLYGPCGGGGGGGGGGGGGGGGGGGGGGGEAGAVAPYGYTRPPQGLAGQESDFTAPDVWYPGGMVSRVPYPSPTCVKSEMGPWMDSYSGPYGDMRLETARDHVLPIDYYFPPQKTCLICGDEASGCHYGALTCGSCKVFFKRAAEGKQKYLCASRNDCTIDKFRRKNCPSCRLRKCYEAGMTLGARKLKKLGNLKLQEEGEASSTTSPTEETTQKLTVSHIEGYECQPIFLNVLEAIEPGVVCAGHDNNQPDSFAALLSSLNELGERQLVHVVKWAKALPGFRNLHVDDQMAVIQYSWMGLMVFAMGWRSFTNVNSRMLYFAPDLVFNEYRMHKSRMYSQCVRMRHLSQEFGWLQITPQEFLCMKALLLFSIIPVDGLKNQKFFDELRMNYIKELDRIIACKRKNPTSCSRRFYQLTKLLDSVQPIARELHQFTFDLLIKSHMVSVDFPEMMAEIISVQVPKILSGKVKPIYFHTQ
Chain of Estrogen receptor beta (Homo sapiens) (Q92731 whole entry, looked up): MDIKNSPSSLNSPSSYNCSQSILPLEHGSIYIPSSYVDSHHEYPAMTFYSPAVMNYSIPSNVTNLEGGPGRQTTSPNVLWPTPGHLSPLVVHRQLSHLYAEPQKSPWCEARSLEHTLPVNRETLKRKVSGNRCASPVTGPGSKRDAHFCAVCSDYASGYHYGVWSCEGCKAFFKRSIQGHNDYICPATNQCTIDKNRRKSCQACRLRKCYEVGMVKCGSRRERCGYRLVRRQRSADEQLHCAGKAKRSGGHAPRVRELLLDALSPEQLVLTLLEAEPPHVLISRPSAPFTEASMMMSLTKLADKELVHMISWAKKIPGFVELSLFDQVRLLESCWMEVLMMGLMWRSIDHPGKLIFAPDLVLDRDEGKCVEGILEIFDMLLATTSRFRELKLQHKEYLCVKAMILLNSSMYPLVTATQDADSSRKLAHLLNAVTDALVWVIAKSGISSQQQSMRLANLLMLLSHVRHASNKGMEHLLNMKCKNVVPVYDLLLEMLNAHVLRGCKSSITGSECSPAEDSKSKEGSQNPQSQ
Chain of Thyrotropin receptor (Homo sapiens) (P16473 whole entry, looked up): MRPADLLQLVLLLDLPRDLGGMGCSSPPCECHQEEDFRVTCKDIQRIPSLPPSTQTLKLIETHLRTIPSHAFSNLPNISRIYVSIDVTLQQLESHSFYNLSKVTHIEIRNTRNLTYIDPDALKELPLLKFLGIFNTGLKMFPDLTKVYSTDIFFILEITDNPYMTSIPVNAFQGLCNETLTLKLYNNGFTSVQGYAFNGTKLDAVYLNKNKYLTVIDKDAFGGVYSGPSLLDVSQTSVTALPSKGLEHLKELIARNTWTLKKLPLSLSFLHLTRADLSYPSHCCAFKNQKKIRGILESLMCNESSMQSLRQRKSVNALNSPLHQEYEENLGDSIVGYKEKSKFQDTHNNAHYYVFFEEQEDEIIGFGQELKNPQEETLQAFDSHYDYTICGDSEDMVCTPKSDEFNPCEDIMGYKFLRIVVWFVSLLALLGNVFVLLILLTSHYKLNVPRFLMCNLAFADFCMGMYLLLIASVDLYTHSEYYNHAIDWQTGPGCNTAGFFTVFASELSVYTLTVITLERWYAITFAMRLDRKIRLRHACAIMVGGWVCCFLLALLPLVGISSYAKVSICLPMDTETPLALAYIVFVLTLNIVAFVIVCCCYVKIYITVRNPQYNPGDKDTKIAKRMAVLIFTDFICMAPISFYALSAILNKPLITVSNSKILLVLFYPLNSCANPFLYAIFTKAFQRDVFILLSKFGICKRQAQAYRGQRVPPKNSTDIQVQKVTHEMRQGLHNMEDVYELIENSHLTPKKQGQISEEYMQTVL
Chain of Estrogen receptor (Homo sapiens) (P03372 whole entry, looked up): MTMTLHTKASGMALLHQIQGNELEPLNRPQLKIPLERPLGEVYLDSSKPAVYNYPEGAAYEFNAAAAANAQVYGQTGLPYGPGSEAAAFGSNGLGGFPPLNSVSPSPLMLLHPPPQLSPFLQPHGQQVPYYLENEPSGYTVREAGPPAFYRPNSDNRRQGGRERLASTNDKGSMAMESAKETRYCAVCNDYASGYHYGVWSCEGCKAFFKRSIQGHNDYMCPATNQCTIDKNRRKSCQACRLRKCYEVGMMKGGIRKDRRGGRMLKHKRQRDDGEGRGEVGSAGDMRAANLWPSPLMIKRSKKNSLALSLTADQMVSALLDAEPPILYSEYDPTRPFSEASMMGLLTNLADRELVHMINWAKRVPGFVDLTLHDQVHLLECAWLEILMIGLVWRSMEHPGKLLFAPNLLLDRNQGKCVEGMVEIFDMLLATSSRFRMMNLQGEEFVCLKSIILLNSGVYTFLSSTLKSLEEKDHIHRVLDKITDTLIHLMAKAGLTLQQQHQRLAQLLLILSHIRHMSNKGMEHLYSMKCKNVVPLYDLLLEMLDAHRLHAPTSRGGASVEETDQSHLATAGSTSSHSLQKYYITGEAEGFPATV

For `O=C1CCc2ccc(OCCCCN3CCN(c4cccc(Cl)c4Cl)CC3)cc2N1`, the Potency in assay [1] was 11.9 µM (active); in assay [2] it was 26.6 µM (active); in assay [3], 10.6 µM (active); in assay [4], 33.5 µM (active). Moreover, the outcome in assay [5] was inactive. For the same molecule, the Potency entry in assay [6] was “inactive”.
For the molecule `Cc1ccc(C(=O)O)cc1`, the Potency result in [1], in assay [2], in [3], in assay [4] and in assay [6] was “inactive” each time. The molecule was called inactive in assay [5].
With `c1cnccn1`, the Potency entry in [1], in assay [2], in assay [3], in [4], in assay [7] and in assay [6] was “inactive” each time. In addition, in assay [5], the outcome was inactive.
Turning to `Cc1c2ccccc2c(C)c2c1ccc1ccccc12`, the Potency is 10.9 µM (active) in assay [1]; 53.9 µM (active) and 61.1 µM (active) in [2]; 30.3 µM (active) and 27.3 µM (active) in assay [3]; 24.3 µM (active) in assay [4]. Further, the result in [8] and in assay [5] was inactive. For the same molecule, in assay [6], the Potency entry was “inactive”.
As for `Cc1c(F)c(N2CCNC(C)C2)cc2c1c(=O)c(C(=O)O)cn2C1CC1` (stereo not given), the Potency result in assay [1], in [2], in assay [3], in [4], in [7] and in [6] was “inactive” throughout. Also, the molecule was called inactive in assay [5].
`CCCCCCCCCCCCCC[N+](C)(C)Cc1ccccc1`: the Potency in assay [1] was 349 nM (active) and 422 nM (active); in assay [2], 43.9 µM (active) and 29.8 µM (active) and 14.1 mM (active); in assay [3] it was 27.7 µM (active) and 10.6 µM (active) and 11.2 mM (active); in [4] it was 19.6 µM (active) and 9.44 µM (active) and 10 mM (active). Moreover, the Potency result in assay [7] and in [6] was “inactive” each time. Moreover, the result in assay [5] was inactive.
With `CC(C)(c1cc(Br)c(OCC(Br)CBr)c(Br)c1)c1cc(Br)c(OCC(Br)CBr)c(Br)c1` (stereo not given), the Potency result in assay [1], in assay [2], in assay [3], in [4], in [7] and in assay [6] was “inactive” each time. Also, the molecule was classed as inactive in assay [5].
Take `O=C(O)CCN(C1(C(=O)NO)CCCC1)S(=O)(=O)c1ccc(Oc2ccc(F)cc2)cc1`: the Potency result in [1], in assay [2], in assay [3], in assay [4] and in assay [6] was “inactive” in each case. Besides, the outcome in assay [5] was inactive.
For the molecule `CC(C)(C)CC(C)(C)c1ccc(Nc2ccc(C(C)(C)CC(C)(C)C)cc2)cc1`, the activity change, negative = inhibition in [1] is -12.5% [at 8.39 µM]; in [6], 1.31% [at 8.39 µM]. The activity, negative = inhibition in assay [9] is -7.19% [at 8.39 µM]. The activity change, negative = cytotoxicity in assay [2] was 1.22% [at 8.39 µM]; in [4], -9.43% [at 8.39 µM]. Moreover, the activation in assay [7] is 1.18% [at 8.39 µM]. In [5], the cAMP activity change is 6.94% [at 8.39 µM].
For `CC[N+](CC)(CC)CCOC(=O)C(C1CCCC1)C1CCCC1`, the Potency result in assay [1], in assay [3] and in [7] was “inactive” in each case. Further, the Potency in [2] was 33.5 µM (active).
Consider `COc1ccc2cc1Oc1ccc(cc1)C[C@H]1c3c(cc4c(c3Oc3cc5c(cc3OC)CCN(C)[C@@H]5C2)OCO4)CCN1C`, for which the Potency in assay [1] is 3.76 µM (active); in [2], 26.6 µM (active); in assay [3], 26.6 µM (active); in [6], 23.7 µM (active). Besides, the result in [8] and in assay [5] was inactive. Moreover, the Potency result in assay [4] and in assay [7] was “inactive” throughout.
Turning to `CC1(C)CCC[C@]2(C)[C@H]3CCO[C@]3(C)CC[C@@H]12`, the Potency entry in assay [1], in [2], in assay [3] and in [6] was “inactive” in each case. The molecule was classed as inactive in [5].
In the case of `Cc1cc(C(C)(C)C)c(O)c(C)c1Cn1c(=O)n(Cc2c(C)cc(C(C)(C)C)c(O)c2C)c(=O)n(Cc2c(C)cc(C(C)(C)C)c(O)c2C)c1=O`, the Potency entry in assay [1], in [9], in assay [3], in assay [4], in assay [7] and in assay [6] was “inactive” throughout. The call in assay [5] was inactive.
As for `CC[C@H](C)COC(=O)/C=C/c1ccc(N=Cc2ccc(OC)cc2)cc1`, the Potency result in [1] and in assay [7] was “inactive” in each case. Further, the Potency in [9] was 54.4 µM (active). Also, in assay [5], the result was inactive.
Regarding `O=C(O)c1cccc(C(F)(F)F)c1`, the Potency entry in assay [1], in assay [2], in assay [3], in [4], in assay [7] and in assay [6] was “inactive” in each case. For the same molecule, in assay [5], the call was inactive.
